Test results published in PubChem BioAssay AID1347414 (National Center for Advancing Translational Sciences (NCATS), 2020).
Records with an inconclusive call do not appear. Calls of active or inactive are those of the source. The call rests on the fitted dose curve; in most records, active means well fitted inhibition curve with a large enough effect; inconclusive means small, poorly fitted or top-dose-only effect; inactive means no such curve, though single readings can be large or run the other way. Numbered stars: 1 amine (or outer) side, 2 acyl side, 3 side chain; on linkers, the order of the positions; unused ones are H or OH. Bridge positions count the residues as written; N and C are the ends. Square brackets hold non-standard residues; d marks the D form. Peptide text beside a SMILES is read from it. I, II: the chains in the order shown. Actinocin(9to1) = Cc1c2oc3c(C)ccc(C(=O)[*:1])c3nc-2c(C(=O)[*:2])c(N)c1=O; NMeV = CN[C@H](C(=O)O)C(C)C; Sar = CNCC(=O)O

experiment: qHTS to identify inhibitors of the type 1 interferon - major histocompatibility complex class I in skeletal muscle: Secondary screen by immunofluorescence; details: C25cl48 myoblasts, IFN-b induced HLA-ABC immunofluorescence, 24 h; series mostly up to 49.8 µM; activity change, negative = inhibition: at the top concentration; further: nearly all actives have a fitted effect of over 70% in size;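 on activity change, negative = inhibition: digitonin at 100 µM served as the cytotoxic control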
From the text: Assay Submitter (PI): Travis B. Kinder Ph.D. & James Inglese Ph.D. Assay Development and Screening Technology Laboratory (ADST) National Center for Advancing Translational Sciences (NCATS), Rockville, MD National Institute of Health (NIH), Bethesda, Maryland Idiopathic inflammatory myopathies, collectively referred to as myositis, are a group of rare autoimmune diseases characterized by skeletal muscle inflammation, weakness, and usually accompanied by systemic pathologies of the skin, lungs, or vasculature. Current immunosuppressive therapies and glucocorticoids are often not curative and are accompanied by harsh side effects, especially in children with juvenile myositis. We initiated a drug repurposing and development program to identify more targeted, less toxic therapeutics to treat myositis. Although its cause is not known, muscle from a subset of patients have an abundance of the inflammatory type 1 interferon (IFN) and a down-stream product major histocompatibility complex class I (MHC class I), which are both thought to contribute to damage and weakness. We conducted quantitative high throughput screening (qHTS) on 6,576 compounds (4,679 unique) through a series of cell-based assays to identify those that inhibit the IFN-stimulated expression of MHC class I in muscle precursor cells (myoblasts). The compound identification and evaluation strategy utilized a primary screen with reporter-tagged MHC class I in genome-engineered myoblasts, ATP content counter screen for viability, HLA-ABC immunofluorescence secondary screen, and HLA-B RT-qPCR tertiary screen. To verify activity of compounds identified by qHTS in HLA-B HiBit reporter cells, compounds were assayed by high throughput HLA-ABC immunofluorescence. Briefly, 216 compounds identified from primary and counter screening as inhibitory with minimal cytotoxicity were dispensed into black/clear bottom […] using acoustic dispensing in an 11-point, 1:3 titration with a high final concentration of 50 uM. Normal immortalized human myoblasts C25cl48 were added to the plates with 4.0 ng/ml human IFN-beta for 24 hours, fixed, stained by immunofluorescence for HLA-ABC protein, nuclei, and cell body, and analyzed by laser scanning cytometry as described by Auld et al., 2006. References: Auld DS, Johnson RL, Zhang Y, Veith H, Jadhav A, Yasgar A, Simeonov A, Zheng W, Martinez ED, Westwick JK, Austin CP, Inglese J. 2006. Fluorescent protein-based cellular assays analyzed by laser-scanning microplate cytometry in 1536-well plate format. Methods Enzymol 414:566-89. doi:10.1016/S0076-6879(06)14029-X
PROTOCOL TABLE (as described by Inglese et al., 2007) SEQUENCE No. (e.g., 1, 2, 3, etc.); […] (e.g., Cells, Incubation, Reagent, etc.); VALUE; DESCRIPTION 0; Compounds; 25 nl; Follow-up compounds dispensed at 25 nl/well with Labcyte Echo 655 acoustic dispenser in triplicate Aurora ChemLib 1536K black/clear bottom, low base, TC 1536-well plates (00019324). Also dispensed 25 nl/well DMSO control, ruxolitinib IFN-b inhibitor control titration, and digitonin cytotoxic control 1a; Cells; 5 uL; Multidrop Combi (Thermo Scientific) to seed 125 cells/well into eight plates in 5 ul/well of iHSKM growth medium (GM) without dexamethasone into columns 1+2. Add metal lids with gas-exchange holes 1b; Cells; 5 uL; Multidrop Combi (Thermo Scientific) to seed 125 cells/well into eight plates in 5 ul/well of iHSKM GM without dexamethasone + 4 ng/ml IFN-b into columns 3 - 48. […]
On the % scale 0 is the no-effect control and ±100 the full control effect; potency means the concentration at half of the fitted maximal effect.

Potency, active:
CN1C/C=C/CCOc2cccc(c2)-c2ccnc(n2)Nc2cccc(c2)C1 115 nM
COc1cc(C(=O)N2CCC(N3CCN(C)CC3)CC2)ccc1Nc1ncc2c(n1)N(C)c1ccccc1C(=O)N2C 6470 nM
COc1cccc2c1C(=O)c1c(O)c3c(c(O)c1C2=O)C[C@@](O)(C(=O)CO)C[C@@H]3O[C@H]1C[C@H](N)[C@H](O)[C@H](C)O1 230 nM
Cc1c2oc3c(C)ccc(C(=O)N[C@@H]4C(=O)N[C@H](C(C)C)C(=O)N5CCC[C@H]5C(=O)N(C)CC(=O)N(C)[C@@H](C(C)C)C(=O)O[C@@H]4C)c3nc-2c(C(=O)N[C@@H]2C(=O)N[C@H](C(C)C)C(=O)N3CCC[C@H]3C(=O)N(C)CC(=O)N(C)[C@@H](C(C)C)C(=O)O[C@@H]2C)c(N)c1=O (I: T[dV]P[Sar][NMeV] / II: T[dV]P[Sar][NMeV]; ester I:1-I:C, II:1-II:C; linker I:N-II:N via Actinocin(9to1)) 57.6 nM
C#Cc1cccc(Nc2ncnc3cc(OC)c(OCCCCCCC(=O)NO)cc23)c1 289 nM
CC(C)c1c2cc(-c3ccnc(NC4CCC(NC5CCOCC5)CC4)n3)ccc2nn1C (stereo not given) 145 nM
O=C(/C=C/C#Cc1cccc(NS(=O)(=O)c2ccccc2)c1)NO 1450 nM
CCc1c(O)cc(O)c(C(=O)c2ccc(OCCN3CCOCC3)c(OC)c2)c1CC(=O)N(CCOC)CCOC 814 nM
CCS(=O)(=O)N1CCN(c2ccc(Nc3ncc(C(N)=O)c(NC4CC4)n3)cc2)CC1 1290 nM
COc1cc(F)ccc1-c1ncnc(Nc2cccc(CS(C)(=N)=O)c2)n1 (stereo not given) 814 nM
CC(/C=C/C(=O)NO)=C\[C@@H](C)C(=O)c1ccc(N(C)C)cc1 204 nM
C=CC(=O)N1CCc2ccc(-n3c(=O)ccc4cnc5ccc(-c6cnn(C)c6)cc5c43)cc21 2890 nM
CS(=O)(=O)N1CCC(NC(=O)c2[nH]ncc2NC(=O)c2c(Cl)cccc2Cl)CC1 1450 nM
CC1(COc2ccc3c(c2)ncn3-c2ccc3cccc(N4CCC(N)CC4)c3n2)COC1 5140 nM
CN(C)C/C=C/C(=O)Nc1ccc(C(=O)N2CCC[C@@H](Nc3ncc(Cl)c(-c4c[nH]c5ccccc45)n3)C2)cc1 230 nM
CCC[C@H](NC(=O)/C(C#N)=C/c1cccc(Br)n1)c1ccccc1 6470 nM
O=C1Nc2nc(-c3c(O)cccc3OCC3CC3)cc([C@@H]3CCCNC3)c2CO1 4580 nM
CC1(C)CC(=O)c2c(C(F)(F)F)nn(-c3ccc(C(N)=O)c(NC4CCC(O)CC4)c3)c2C1 (stereo not given) 32.4 nM
CN(C)c1ccc(C(=O)NCCCCCCC(=O)NO)cc1 647 nM
CC[C@@]1(O)C(=O)OCc2c1cc1n(c2=O)Cc2cc3cc(O)ccc3nc2-1 1620 nM
C=C1C(=O)O[C@H]2C[C@H](C)C(/C=C/C(C)=O)=CC[C@H]12 5760 nM
N#CCNC(=O)c1ccc(-c2ccnc(Nc3ccc(N4CCOCC4)cc3)n2)cc1 1620 nM
NC(=O)Nc1sc(-c2ccc(F)cc2)cc1C(N)=O 1450 nM
CCCCc1nc2cc(/C=C/C(=O)NO)ccc2n1CCN(CC)CC 364 nM
Cc1c[nH]c2nc(Nc3ccc(N4CCN(C)CC4)c(F)c3)nc(-c3cccc(CC#N)c3)c12 1620 nM
c1cc(Nc2cc(C3CC3)[nH]n2)nc(Nc2ccc3nc[nH]c3c2)n1 647 nM
CC(C)(C)c1ccc(S(=O)(=O)/C=C/C#N)cc1 2290 nM
COCCN1CCN(Cc2ccc(-c3n[nH]c4c3C(=O)c3c(NC(=O)NN5CCOCC5)cccc3-4)cc2)CC1 51.4 nM
Cc1cc(O)c(-c2ccc([C@@H](C)CN)cc2)c2c1[nH]c(=O)c1sccc12 18.2 nM

Activity change, negative = inhibition, inactive:
CCCOc1ccc2nc(NC(=O)OC)[nH]c2c1 1.06%
Cc1cc2c(cc1CC(=O)c1sccc1S(=O)(=O)Nc1onc(C)c1Cl)OCO2 11%
Cc1oncc1C(=O)Nc1ccc(C(F)(F)F)cc1 10.8%
O=C1Nc2ccccc2C1(c1ccc(O)cc1)c1ccc(O)cc1 0.682%
Fc1ccc(CNc2ncnc3ccc(F)cc23)cc1 -27.2%
CCCC(=O)O[C@]1(C(=O)CO)CC[C@H]2[C@@H]3CCC4=CC(=O)CC[C@]4(C)[C@H]3[C@@H](O)C[C@@]21C -0.267%
COC(=O)Nc1nc2ccc(C(=O)c3ccc(F)cc3)cc2[nH]1 8.22%
CCc1c(-c2ccccc2C)nc2c(C#N)c[nH]n2c1=O 4.52%
COC(=O)N[C@@H](C)CNc1nccc(-c2cn(C(C)C)nc2-c2cc(Cl)cc(NS(C)(=O)=O)c2F)n1 -26.1%
CCC(=C/[C@H](C)C/C=C/C(C)=C/[C@@H](C)C(=O)[C@@H](C)[C@H](O)[C@@H](C)C/C(C)=C/C(=O)O)/C=C/[C@@H]1OC(=O)C=C[C@@H]1C -89.2%
CO[C@@H]1[C@@H](O)[C@H](O)[C@@H](n2c3c(Cl)cccc3c3c4c(c5c6cccc(Cl)c6[nH]c5c32)C(=O)NC4=O)O[C@H]1CO 2.3%
